# Measurements taken from PubChem BioAssay AID493166 (National Center for Advancing Translational Sciences (NCATS), 2011).
# Active and inactive are the calls of the source. Calls follow the shape of the dose curve; as a rule, active = well fitted curve in the direction sought with a large enough effect; inactive = no such curve, though single readings can be large or run the other way.
# Test: Retest of LOPAC molecules that induce DNA re-replication in MCF 10A normal breast cells.
# Settings: MCF 10A DNA re-replication, Hoechst nuclear intensity, 48 h; series mostly up to 45.1 µM; activity change, positive = re-replication: at the top concentration
# Text: NIH Molecular Libraries Probe Production Network [MLPCN] NIH Chemical Genomics Center [NCGC] MLPCN Grant: Fast Track K99 CA136555 Assay Provider: Melvin DePamphilis, NICHD, NIH Assay Overview Eukaryotic cells normally restrict genome duplication to once per cell division. When this process is aberrant, DNA re-replication occurs when cells reinitiate DNA replication before the first round of replication is complete. DNA re-replication induces the DNA damage response, arrests cell proliferation, and triggers apoptosis. The cell cycle components cyclin A, Cdt-1, Cdc6 and geminin are critical regulators of this process and their misregulation results in DNA re-replication in normal and cancer cells. To identify compounds that induce re-replication in normal cells, an image-based assay was used to measure DNA content of nuclei, as detected by the fluorescent DNA binding dye, Hoechst. Cell nuclei were imaged by a fluorescence scanning plate imager and compounds that induce DNA re-replication were identified by the increase of nuclei with elevated fluorescence intensity.
# Assay Protocol Summary For screening, 250 cells in 5 uL/well were dispensed into black clear 1536-well plates (Aurora) using a solenoid-based dispenser. Following transfer of 23 nL compound or DMSO vehicle by a pin tool, the plates were incubated 48 hr at 37 C and 5% CO2. After addition of 1 uL/well Hoescht stain, the plates were incubated 40 min at 37 C, 5% CO2 and total intensity of fluorescent objects (nuclei) were enumerated by an Acumen Explorer Ex3 (TTP LabTech) fluorescence scanning plate imager (405 nm excitation, 500-530 nm emission). Keywords: NIH Roadmap, MLPCN, MLI, MLSMR, qHTS, NCGC, DNA replication, cancer
Compound,Potency,"activity change, positive = re-replication"
O=c1cc(-c2ccccc2)[nH]c2nc(Cl)ccc12,5.34 µM (active),
CC(=O)O[C@H]1C(=O)[C@@]2(C)C([C@H](OC(=O)c3ccccc3)[C@]3(O)C[C@H](OC(=O)[C@H](O)[C@@H](NC(=O)c4ccccc4)c4ccccc4)C(C)=C1C3(C)C)[C@]1(OC(C)=O)CO[C@@H]1C[C@@H]2O (stereo not given in full),0.0534 µM (active),
C[C@@H](Oc1ccc(Oc2cnc3ccc(Cl)cc3n2)cc1)C(=O)O,,-68.4% (inactive)
CCCCCCN(CCCCCC)C(=O)Cc1c(-c2ccc(F)cc2)[nH]c2ccccc12,,29.6% (inactive)
COc1cc2c(cc1O)CC[C@@H]1[C@@H]2CC[C@]2(C)[C@@H](O)CC[C@@H]12,4.76 µM (active),
